Screening data (PubChem BioAssay)
This is a sample that favours compounds with a hit; in the whole collection about 0.51% have one here.
E coli growth-1 – bacterial growth inhibition, counter-screen for AddAB inhibitors | E. coli V3065 growth, OD600 absorbance, 18 h | inhibition, % at 11.9 µM | 0.27% of 330,000 active | AID 449728;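 active means inhibition above the campaign's mean inhibition across all tested compounds plus 3 SD, cut at about 9.9% in these data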;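 further: uninfected addAB+ strain grown without phage in ampicillin broth; 0% = DMSO wells and 100% = ciprofloxacin 0.95 µg/ml wells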
phage Ecoli inh – E. coli growth loss with phage present; growth absorbance; inhibition, % at 11.9 µM; 0.26% of 360,000 active; in the data active means inhibition above about 11%
Tat transport – inhibitors of E. coli Tat protein transport; inhibition, % at 10 µM; E. coli MC4100 TorA-mCherry Tat export, fluorescence; 0.036% of 340,000 active;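 active means mean replicate inhibition at least 50% and at least half of replicates individually reaching 50%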;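 further: exported cargo escapes ClpAP degradation while cytoplasmic cargo is degraded and loses fluorescence; 0% = median of neutral control wells and 100% = median of NaSCN control wells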
AddAB inh – less growth of phage-infected E. coli with AddAB | E. coli expressing H. pylori AddAB, absorbance growth | inhibition, % at 11.9 µM | 0.29% of 330,000 active | AID 435030; in the data active means inhibition above about 12%;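 further: 0% = vehicle wells of infected cells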
E coli growth-2 – E. coli growth inhibition; OD600 absorbance (test concentration not listed); 0.21% of 330,000 active; Escherichia coli growth, OD600, 23 h; stronger effect = lower value;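 active means OD600 absorbance below the run mean of sample wells minus 3.6 SD, in any replicate, cut at about 0.56 in these data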
AddAB confirm – confirmation screen: growth loss of phage-infected E. coli expressing H. pylori AddAB. shares compounds with AddAB inh. E. coli V3065 expressing H. pylori AddAB, T4 phage, OD; T4 phage with gene 2 nonsense mutations. inhibition, % at 11.9 µM. 64% of 880 active. AID 488942;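 active means mean inhibition above a set limit taken from the earlier primary screen, cut at about 13% in these data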;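 further: higher means less bacterial growth since AddAB block lets phage replicate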
RecBCD counter – AddAB counter-screen: growth loss of RecBCD+ E. coli infected with mutant T4 phage. 73% of 880 active. E. coli V66 + mutant T4 phage, OD growth. inhibition, % at 11.9 µM. shares compounds with AddAB inh;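 active means mean inhibition above the mean of solvent-only control wells plus 3 SD, cut at about 4% in these data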;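 further: optical density read after an 18 h incubation at 37 °C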
bact viab count – reduces bacterial viability, AddAB inhibitor counter-screen | inhibition, % at 11.9 µM | 35% of 880 active | absorbance (AddAB counterscreen) | shares compounds with AddAB inh; in the data active means inhibition above about 25%
* hit, by the source's call; · = not tested or not shown.

SMILES	E coli growth-1	phage Ecoli inh	Tat transport	AddAB inh	E coli growth-2	AddAB confirm	RecBCD counter	bact viab count
CC=C(C)C(=O)Nc1cccc(C2=NOC3(C2)CC(C(N)=O)N(C(=O)COc2ccc(Cl)cc2)C3)c1 (centres undefined)	·	·	·	·	0.69	·	·	·
CC(=O)NC(C)c1cc(Cl)c2cccnc2c1O (centres undefined)	-9	0	-6	-7	0.63	·	·	·
O=C(Nc1ccccc1)C1=CC(c2csc3ccccc23)CC(OCCCCO)O1 (centres undefined)	·	·	·	·	0.63	·	·	·
CCn1cc(SCC(=O)NCc2ccc3c(c2)OCO3)c2ccccc21	1	3	-18	-1	0.7	·	·	·
O=c1c2cc([N+](=O)[O-])ccc2sn1-c1ccccc1	·	4	·	·	·	·	·	·
Cc1cc2c(c(=O)o1)C(c1ccc([N+](=O)[O-])o1)C(C#N)=C(N)O2 (centres undefined)	15*	7	3	19*	0.63	100*	8.3*	19
COc1cccc(/C=N/Nc2cc(-n3nc(C)cc3-c3ccccc3)ncn2)c1O	17*	7	-6	18*	·	10	8.8*	6
CCCC(=O)NC(c1ccc(C)cc1)c1ccc2cccnc2c1O (centres undefined)	34*	·	-1	24*	·	28*	26*	24
COc1ccc(/C=C(/NC(=O)c2ccccc2)C(=O)NN=Cc2ccncc2)cc1	·	·	·	·	0.66	·	·	·
CCOCCCn1c(SC(C(=O)Nc2cc(C)ccc2C)c2ccccc2)nnc1-c1ccc(Cl)cc1 (centres undefined)	68*	1	-3	33*	0.78	2	-1	-3
O=C(Oc1c(Cl)cc(Cl)c2cccnc12)c1cccc([N+](=O)[O-])c1	28*	·	2	30*	0.071*	62*	59*	58*
O=C(NN=Cc1ccc(OC(F)F)cc1OC(F)F)c1cccc(S(=O)(=O)N2CCOCC2)c1	·	·	·	·	0.7	·	·	·
CCc1ccc(NC(=O)CC2C(=O)N(c3cccc(C)c3)C(=O)N2C2CC2)cc1 (centres undefined)	53*	4	-10	99*	0.78	0	0	-2
CCOC(=O)c1[nH]c2ccccc2c1NC(=O)C(CC)CC	11*	2	12	63*	0.71	-3	0	-2
COc1cc(C=Nn2c(C)nc3ccccc3c2=O)cc(OC)c1O	·	·	·	·	0.67	·	·	·
O=C(Nc1ccccc1)Nc1ccc2snnc2c1	5	5	3	6	0.57	·	·	·
Cc1nc2ccccn2c1C(=O)N/N=C/c1ccc([N+](=O)[O-])o1	6	7	-10	9	·	·	·	·
CCn1cc(C(=O)OC)c(=O)c2ccc(C)nc21	3	4	3	2	0.7	·	·	·
COc1ccc(NC(=S)N2CCN(CC=Cc3ccccc3)CC2)cc1	·	·	·	·	0.69	·	·	·
Cc1cccc2cc(C#N)c(N3CCC(O)CC3)nc12	2	3	-12	13*	0.7	2	0	-1
O=C(Cc1cccs1)NCCn1ccc2ccccc21	95*	3	7	99*	0.77	-1	2	-1
COc1cccc(C(=O)Nc2nnc(-c3cccs3)o2)c1	-2	3	5	12*	0.56	9	5.7*	0
O=C(O)c1ccccc1O	1	4	11	3	0.7	·	·	·
O=C(NCCCn1ccnc1)C(=O)NCC(c1cccnc1)N1CCN(c2ccccc2)CC1 (centres undefined)	98*	1	-3	97*	0.74	-5	0	0
C=CCn1c(SCC(=O)NC2CCCC2)nnc1-c1ccccn1	0	1	-3	2	0.67	·	·	·
Cc1cc(C)c(S(=O)(=O)N2CCOC2CNC(=O)C(=O)NCc2cccnc2)c(C)c1 (centres undefined)	34*	1	3	54*	0.72	-1	1	-1
Oc1cc(-c2ccc(N3CCCCC3)nc2)cc2cccnc12	15*	·	4	16*	·	10	15*	13
